KAT2A inh = inhibitors of human GCN5L2 histone acetyltransferase; AID 504327; Potency, µM (series often up to 58.9 µM), usual class: inhibitors; GCN5L2 HAT assay, ThioGlo1 CoA-SH fluorescence; 0.21% of 390,000 active; Q92830
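GCN5L2 (20nM final) in 50mM HEPES, 0.1mM EDTA pH 7.5, 0.01% Tween-20 was preincubated 15 min at room temperature with compound, then given ThioGlo1 (50uM), H3(1-25) peptide (75uM) and acetyl-CoA (70uM); CoA-thiol fluorescence (Ex340/Em540) was read at 0 and 20 min.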
VDR inh = inhibitors of human vitamin D receptor. VDR-SRC2-3 peptide fluorescence polarization, 2 h. 0.93% of 400,000 active. Potency, µM, usual class: inhibitors
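After 23 nl compound addition and a short centrifugation, plates sat for 2 hours at ambient temperature; polarization of fluorescence then indicated loss of VDR binding to peptide SRC2-3.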
PLK1 PBD inh = inhibitors of human PLK1 polo-box domain binding | Potency, µM, most hits filed as inhibitors | Plk1 PBD binding of FITC phosphopeptide, fluorescence polarization | 2.8% of 360,000 active | AID 720504; note: series mostly up to about 57 µM; nearly all actives have a fitted effect of over 65% in size
Target sequence (P53350 whole entry, looked up, the tested form may be a part): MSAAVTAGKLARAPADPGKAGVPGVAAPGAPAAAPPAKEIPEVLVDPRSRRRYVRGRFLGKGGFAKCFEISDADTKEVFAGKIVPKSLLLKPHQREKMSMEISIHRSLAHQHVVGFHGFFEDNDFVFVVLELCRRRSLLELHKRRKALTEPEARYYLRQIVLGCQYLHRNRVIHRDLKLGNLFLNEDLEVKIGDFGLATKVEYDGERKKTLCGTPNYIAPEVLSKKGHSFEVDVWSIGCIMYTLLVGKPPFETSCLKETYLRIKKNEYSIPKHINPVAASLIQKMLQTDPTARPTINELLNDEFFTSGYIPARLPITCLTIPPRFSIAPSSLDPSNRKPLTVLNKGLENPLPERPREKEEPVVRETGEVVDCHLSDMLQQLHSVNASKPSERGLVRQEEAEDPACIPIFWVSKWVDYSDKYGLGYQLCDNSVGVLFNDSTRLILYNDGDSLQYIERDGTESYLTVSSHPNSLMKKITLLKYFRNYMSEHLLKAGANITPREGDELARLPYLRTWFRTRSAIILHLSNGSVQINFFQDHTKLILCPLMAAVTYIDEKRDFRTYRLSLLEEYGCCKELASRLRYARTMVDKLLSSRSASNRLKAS
TDP1 inh = inhibitors of human tyrosyl-DNA phosphodiesterase TDP1 | 0.28% of 350,000 active | recombinant TDP1, AlphaScreen DNA substrate cleavage | Q9NUW8 | Potency, µM (doses to about 130 µM), usual class: inhibitors; note: nearly all actives have a fitted effect of over 40% in size
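Tdp1 1 nM final; 15 min RT w/ cpd; substrate 15 nM, 5 min; beads 10 ug/ml, 10 min; AlphaScreen read. Neg ctrl: no enzyme.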
TDP1 cell CPT = DT40-hTDP1 cell growth loss with CPT; chicken DT40 Tdp1-/-;hTDP1 cells + 20 nM CPT, ATP luminescence, 48 h; Potency, µM (titrated, usually from 46.2 µM), usual class: inhibitors; 12% of 420,000 active; AID 686979; note: nearly all actives have a fitted effect of over 55% in size
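Chicken DT40 Tdp1-/- cells stably complemented with human TDP1 were seeded at 400 cells/well in medium containing 20 nM camptothecin, exposed to pin-transferred compounds, and grown at 37 °C for at least 48 hr. Viability was read as ATP luminescence.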
TDP1 cell noCPT = qHTS for Inhibitors of human tyrosyl-DNA phosphodiesterase 1 (TDP1): qHTS in cells in absence of CPT | DT40 Tdp1-/- hTDP1 cells, no CPT, ATP luminescence, 48 h | Potency, µM (highest dose often 46.2 µM), actives largely listed as inhibitors | 15% of 420,000 active | AID 686978, 2013; note: nearly all actives have a fitted effect of over 55% in size
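Camptothecin absent (DMSO only). Human TDP1-complemented DT40 knockout cells, 400 cells/well, 37 °C for minimum 48 hr; ATP measured via CellTiter-Glo, 30 min dark incubation, luminescence.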
A number is an active result; i = inactive; ? = inconclusive; nt = no result given; ! = a repeat was not active; [ ] = remark or other dose. A selection: hits, their analogues and other compounds. The true share with any hit is near 18%. Calls come from the whole dose curve; as a rule, active = well fitted curve in the direction sought with a large enough effect; inconclusive = small, poorly fitted or top-dose-only effect, or another doubt; inactive = no such curve, though single readings can be large; an effect the other way counts as inactive or inconclusive.

SMILES	KAT2A inh	VDR inh	PLK1 PBD inh	TDP1 inh	TDP1 cell CPT	TDP1 cell noCPT
Nc1cc(=O)[nH]c(SCC(=O)Nc2ncc(C(F)(F)F)cc2Cl)n1	i	i	i	i	i	i
CCOCCCn1c(SCC(=O)Nc2ccccc2CC)nc2ccccc2c1=O	i	i	nt	i	16.4µM	16.4µM
CCOc1cccc2c1OC1(C)CC2NC(=O)N1c1ccc(OC)cc1 (stereo not given)	i	i	13.4µM	i	?	?
O=C(NNc1ncnc2ccccc12)c1cccc(Cl)c1	i	i	i	i	?	i
COc1ccc(Cl)cc1NC(=O)C(C)n1nnc2sc3c(c2c1=O)CCCC3 (stereo not given)	i	i	nt	i	21µM	13µM
COc1cccc(OCc2ccc(Cl)cc2)c1C#N	i	i	i	i	?	18.4µM
COc1ccc(Cn2nnnc2C(c2cccs2)N2CCN(c3ccccc3)CC2)cc1 (stereo not given)	i	i	i	i	?	?
Cc1cc(C)n(C(=O)/C(C#N)=C/N(C)C)n1	i	i	i	i	i	i
COc1ccc(Nc2ncc(C(=O)N3CCN(c4ccc(OC)cc4)CC3)c3ccccc23)cc1	i	i	nt	i	23µM	16µM
Cc1ccc(OCC(=O)Nc2ccc3nc(SCCOc4ccccc4)sc3c2)cc1	i	i	nt	i	?	10µM
CCOC(=O)CN1C(=O)N(c2ccccc2OC)S(=O)(=O)c2ccccc21	i	i	i	nt	i	i
COc1cc(=O)n2c(c1C(=O)N(C)Cc1nccs1)CCN(Cc1cc3ccccc3s1)CC2	nt	nt	nt	nt	i	?
N#Cc1ccc(CSC2=NCCN2)cc1	i	i	i	i	21µM	23µM
CN(Cc1ccccc1)C(=O)c1[nH]cnc1C(=O)Nc1cccc(Cl)c1	i	i	i	i	?	?
Cc1ccc(S(=O)(=O)/N=c2\ccc(Cl)cn2C(F)F)cc1	i	i	i	i	i	i
COc1ccc(CN2CCC(C)(Oc3ccc4c(c3)OCO4)C2)c2ccccc12 (stereo not given)	nt	nt	i	nt	?	?
CCC(c1ccccc1)C(CC)c1cc(O)c(O)c(O)c1 (stereo not given)	nt	?	6µM	nt	16µM	8.2µM
O=c1cc(-c2cccc(-c3ccc(C(F)(F)F)cc3)c2)c2cc3c(cc2o1)OCO3	i	i	nt	i	nt	nt
NC(=S)NNc1ccc(Cl)c(Cl)c1	i	?	?	i	?	?
Cc1cccc(N2CCN(Cc3nnc(-c4ccccc4C)o3)CC2C)c1 (stereo not given)	i	i	nt	i	13µM	?
CCOc1ccc(NC(=O)c2c(NC(=O)c3ccccc3Br)sc3c2CCC(C)C3)cc1 (stereo not given)	?	40µM	nt	i[12.3 µM]	?	?
Nc1nc(CSc2nc3ccccc3[nH]2)cs1	i	i	i	i	?	i
COc1ccc(C[C@H]2CN3C(=NC[C@@H]3Cc3ccc(O)cc3)N2CCNC(=O)c2ccc(C)c(Br)c2)cc1	i	i	i	i	13µM	13µM
NC(=S)C1COc2ccccc2O1 (stereo not given)	i	i	?	i	i	i
COC(=O)c1cc(NC(=O)c2ccccc2)c(=O)oc1C	i	i	?	i	i	i
SMILES	KAT2A inh	VDR inh	PLK1 PBD inh	TDP1 inh	TDP1 cell CPT	TDP1 cell noCPT
Cc1nc(-c2ccccc2)sc1C(=O)Nc1ccc(S(N)(=O)=O)cc1	?	i	i	nt	i	13µM
O=C(NNc1nc2ccccc2s1)c1ccccc1F	i	i	i	i	i	?
O=C(NCCCN1CCOCC1)c1cnccn1	i	i	i	i	i	i
CCCNC(=O)C1(C)CCCN(Cc2cc(-c3ccccc3)n(C)n2)C1 (stereo not given)	nt	nt	i	nt	16µM	?
Cc1ccc(S(=O)(=O)N2C[C@H]3N(C(=O)OC(C)C)N(C(=O)OC(C)C)C[C@H](OC(=O)Nc4c(C)noc4C)[C@@]3(O)C2)cc1	nt	nt	i	nt	?	?
O=C(CCc1ccc(S(=O)(=O)NCc2ccccc2)cc1)N1CCN(Cc2ccc3c(c2)OCO3)CC1	i	i	i	i	32µM	?
CCC1=C2CC[C@H]3C(=O)N(CC(=O)OC)C(=O)[C@H]3[C@H]2[C@@]2(C)C(=NCC(=O)OC)OC(=O)N2C1=O	i	i	i	i	i	i
Cc1cc(OCCCn2c(CCNC(=O)C3CCCCC3)nc3ccccc32)ccc1Cl	i	i	nt	i	6.5µM	7.3µM
O=C(c1n[nH]c2ccccc12)N1CCN(S(=O)(=O)c2ccc(Cl)cc2)CC1	i	i	i	i	?	18µM
CC(=O)C(Sc1nccc(-c2cccs2)n1)C(C)=O	i	i	i	i	?	18.4µM
COc1ccc(OC)c(CCNC(=O)CCCn2c(=O)c3cccn3c3ccccc32)c1	i	i	nt	i	18µM	21µM
COc1ccc2nc(NC(=O)C3CCN(S(=O)(=O)c4cccnc4)CC3)sc2c1	i	i	i	i	12µM	15µM
